# Measured values taken from ChEMBL document CHEMBL3988442, “University of Dundee, Small-Polar-MMV Screening Library” (2021).
# About 13,000 (27%) of roughly 48,000 compounds showed an effect of 50% or more. The list shows a part of the results.
# Test system: Wolbachia pipientis
# Assay: Anti-Wolbachia Cell-Based Screen
# Assay type: functional
# Parameters: scale not given: in the data most compounds retested in dose-response had high values
# Details: 5 µM
row,Compound,Percent Effect [%]
1,COC(=O)c1cccc(S(=O)(=O)NC(=O)COC2CCCC2)c1,86.25
2,CCN1CC(C(=O)NC(C)(C)C(=O)OC)CC1=O (centres undefined),77.38
3,Cc1noc(C)c1CN1CCc2ncnc(-c3ccoc3)c2CC1.O=C(O)C(F)(F)F,108.1
4,CN(CC1CCN(CCO)CC1)CC(O)c1ccc(F)c(F)c1 (centres undefined),6.752
5,Cc1cccc(-c2noc(CN3CCn4c(nnc4C4CC4)C3)n2)c1,-14.41
6,COc1ccccc1OC1(C(=O)O)CCN(c2ccccn2)CC1,-33.54
7,COCCS(=O)(=O)NC(C)c1cccc(-n2cccn2)c1 (centres undefined),2.381
8,Cn1cc(NC(=O)Cc2cccs2)c(=O)n(C)c1=O,-7.177
9,Cc1nc(-c2ccccc2)ccc1C(=O)N1CCN(CCO)CC1,1.858
10,COc1cccc(COC(C)C(=O)NC2CCN(CC(N)=O)CC2)c1 (centres undefined),-5.378
11,COC(C)(C)CNC(=O)C1CCC(=O)N(C2CCCC2)C1 (centres undefined),-37.87
12,Cc1nn(C(=O)c2cccnc2)c(C)c1C,108.2
13,C/C=C(\C)CN1C[C@@H](NC(=O)c2ccc(O)c(Cl)c2)C[C@H]1C(=O)NCC,-9.176
14,O=C1NC(c2ccccc2)=N[C@@]12CC[C@@H]1CN(S(=O)(=O)C3CC3)C[C@@H]12,2.973
15,N#Cc1c(Cl)nsc1NCCCN1C(=O)COc2ccccc21,-8.12
16,Cc1cccc(N(CCC#N)S(=O)(=O)CC2CCCCO2)c1 (centres undefined),-8.784
17,COCC1CC2(CCN(CC3CC3)CC2)CN1Cc1csc(C)n1.O=C(O)C(F)(F)F.O=C(O)C(F)(F)F (centres undefined),2.06
18,Oc1cccc(CNC2CCN(CCc3ccncc3)CC2)c1,-20.44
19,COCCN(C)C[C@@H]1CN(C(=O)c2ccc3c(c2)OCO3)C[C@@H]1CO,100.3
20,O=C(NCCCn1ccnc1)N1CCCC1c1cccs1 (centres undefined),8.272
21,CCc1c(C(=O)N2CCC(CC(N)=O)CC2)cnn1C(C)(C)C,114.3
22,CCn1cc(Cn2cc(-c3cccc(C(C)N(C)C)c3)nn2)cn1 (centres undefined),-0.05647
23,Cc1ncsc1CCC(=O)NCc1csc(N(C)C)n1,8.732
24,O=C(NCCC(=O)N1CCCc2ccccc21)c1cc(F)cc(F)c1,126.9
25,Cc1nc(C)n(CC2CCCN(CCOc3cccc(F)c3)C2)n1 (centres undefined),75.5
26,CN(C)CCNc1cc(-c2ncccn2)c2cc[nH]c2n1,-0.2256
27,CCNC(=O)[C@@H]1C[C@@H](NC(=O)c2ccc(C#N)cc2)CN1CCCSC,95.48

row,Compound,Percent Effect [%]
1,CC(=O)N1CCn2c(COCc3csc(C)n3)cnc2C1C (centres undefined),17.55
2,Cn1cc(C(=O)NCc2cn3c(n2)CN(Cc2ccccn2)CC3)cn1.O=C(O)C(F)(F)F.O=C(O)C(F)(F)F,1.361
3,Cc1ccc2c(c1)CN(CC(=O)NCCc1ccc(F)cc1)CC(C)O2 (centres undefined),6.694
4,CCCc1ccc(C(C)Nc2ncnc3c2CCNC3)cc1 (centres undefined),-93.4
5,CC(C)N1CCc2ncn(C)c2C1C(=O)NCCN1CCCC1 (centres undefined),-5.495
6,COc1ccc(C(=O)N2CC(=O)N(CC3CC3)CC(O)C2)cc1 (centres undefined),115.7
7,Cc1nc[nH]c1CN1CCn2nc(CN3CC[C@H](F)C3)cc2C1,-2.245
8,Cc1nccn1CCC1CCN(C(=O)C2CC3(CCNCC3)CN2)CC1 (centres undefined),104.8
9,O=C(O)C(F)(F)F.O=C(c1ccccn1)N1CCn2cnc(COCC3CC3)c2C1,22.66
10,Cc1nc(CN2CCCC(c3cnccn3)C2)cs1 (centres undefined),124.4
11,CC(C)N(CC(N)=O)Cc1csc(Cc2ccccc2)n1,-4.617
12,CC(C)=CCN(C)C1CCCN(Cc2noc(C)n2)C1 (centres undefined),0.8027
13,CCc1ncc(CN2C[C@@H]3C[C@@H](O)CN3C[C@@H]2Cc2ccccc2)cn1,90.44
14,Cc1ccc(CN2CC[C@H]3C[C@H](c4nc(C5CC5)cs4)O[C@@H]3C2)o1,7.352
15,CCNc1cc2c(nn1)CCN(C(=O)c1c(C)noc1C)C2,134.6
16,CCCS(=O)(=O)N1CC(=O)N(Cc2cccc(OC)c2OC)CC(O)C1 (centres undefined),125.8
17,CCC(=O)N1CCC2(CCC(N3CCCC3)c3ccccc32)CC1.O=C(O)C(F)(F)F (centres undefined),3.41
18,CCO[C@@H]1CCN(C(=O)N(C)C)[C@@H]1Cc1cnn(C)c1,6.075
19,COCC(C)N(C)C(=O)NC1CCN(S(C)(=O)=O)CC1 (centres undefined),2.159
20,O=C(O)C(F)(F)F.O=S(=O)(c1cccs1)N1CCCn2cnc(CO)c2C1,-6.746
21,Cc1cccc(-c2c[nH]c(C3CCCN3C(=O)c3cc(C)n[nH]3)n2)c1 (centres undefined),16.57
22,CC(Sc1nnc(C2CC2)n1CC(N)=O)c1ccc(F)cc1F (centres undefined),-10.03
23,O=C(NC1CCCC1)O[C@H]1COCCN(c2nc3ccccc3o2)C1,-4.12
24,CCC1(CO)CCCN(C(=O)c2ccc(N3CCN(C)CC3)cc2)C1 (centres undefined),-10.61
25,CS(=O)(=O)CCOCCNc1ccc2ccc(F)cc2n1,5.905
26,Cn1cc(CN2CCCC(CCc3ccc(F)c(F)c3)C2)cn1 (centres undefined),-4.852
27,CCCc1cc(CNC2CCN(c3cc(C(C)C)nc(C)n3)CC2)on1,93.6
